This is a sample that favours compounds with a hit; in the whole collection about 4.1% have one here.
DAX1 inh-1: DAX1 (NR0B1) inhibition, primary screen. HEK293T StAR-luciferase reporter, SF-1/DAX-1 repression relief. inhibition, % at 6.8 µM. 370,000 compounds, 1.1% hits;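 active = inhibition above the mean over all tested compounds plus 3 SD, cut at about 3.6% in these data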;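 note: higher inhibition means more luminescence from relief of DAX-1 repression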
hcDAF12 agonist: H. contortus DAF-12 activation, primary screen. HEK293 hcDAF-12 lit1-tk-luc reporter, luminescence; 0% DMSO, 100% Δ7-dafachronic acid. activation, % at 6.8 µM. 370,000 compounds, 1.4% hits;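 active = activation above the mean of all tested compounds plus 3 SD, cut at about 5.5% in these data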
DAX1 inh-2: inhibitors of human orphan nuclear receptor DAX1 (NR0B1) | P51843 | HEK293 Gal4-DAX1 luciferase reporter, luminescence | inhibition, % at 6.75 µM | 340,000 compounds, 0.99% hits;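 active = inhibition above the mean over all tested compounds plus 3 SD, cut at about 4.2% in these data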;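 note: inhibition shows as a rise in luminescence from relieved DAX1 repression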
Target sequence (P51843 207-470 limits assumed): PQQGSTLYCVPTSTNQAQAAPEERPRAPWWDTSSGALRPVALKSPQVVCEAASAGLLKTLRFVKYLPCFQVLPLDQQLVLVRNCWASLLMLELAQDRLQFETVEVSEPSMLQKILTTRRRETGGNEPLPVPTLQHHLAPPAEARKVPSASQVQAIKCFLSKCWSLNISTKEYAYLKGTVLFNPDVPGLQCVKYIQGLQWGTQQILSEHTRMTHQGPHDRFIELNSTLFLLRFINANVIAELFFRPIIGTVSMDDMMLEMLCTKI
hgDAF-12 ag: hgDAF-12 agonism, primary luciferase screen; HEK293 GAL4-hgDAF12 UAS-luciferase reporter, agonist luminescence; normalized to butyrate control; activation, % at 6.8 µM; 370,000 compounds, 1.8% hits;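 active = activation above a cutoff set at the mean of all screened compounds plus 3 SD, cut at about 10% in these data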
ssDAF12 agonist: S. stercoralis DAF-12 activation, primary screen. HEK293 ssDAF-12/GRIP1 lit1-tk-luc reporter, luminescence; % of 3 µM dafachronic acid response. activation, % at 6.8 µM. 370,000 compounds, 1% hits. AID 652126;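 active = activation above the mean over all tested compounds plus 3 SD, cut at about 0.9% in these data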
DAX1 conf: NR0B1 (human) inhibition, confirmation. shares compounds with DAX1 inh-1. HEK293T StAR-promoter luciferase reporter, SF-1/DAX-1 repression. inhibition, % at 6.8 µM. 2,400 compounds, 87% hits;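 active = inhibition above the average of every tested compound plus 3 SD, cut at about 3.8% in these data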;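 note: active compounds raise luminescence by relieving repression of the StAR reporter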
SF1 mutant ctr: nonselective inhibitor or artifact in SF-1 mutant DAX1 counter-screen. shares compounds with DAX1 inh-1. HEK293 StAR-luciferase, SF-1 AF2 mutant, luminescence. inhibition, % at 6.8 µM. 2,400 compounds, 78% hits. AID 652136;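 active = inhibition above the mean of all tested compounds plus 3 SD, cut at about 3% in these data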
Each line names hits and unclear results; the compound was inactive in the other large screens (follow-up assays come after a bar, where shown).

C[C@H]1[C@@H](OC(=O)Nc2cccc(C(F)(F)F)c2)CC[C@@]23CCCN2C(=O)CCC[C@@H]13	none (no result: DAX1 inh-1, DAX1 inh-2)
O=C(Nc1ccc(S(=O)(=O)N2CCCCCC2)cc1)c1[nH]ncc1[N+](=O)[O-]	DAX1 inh-1 7.0 | DAX1 conf inactive | SF1 mutant ctr inactive
O=C(NCc1ccc(Cl)cc1)c1ccc(OCC2CCCO2)cc1 (stereo unspecified)	none
CN(c1ccccc1)S(=O)(=O)c1cccc(C(=O)NCCc2c[nH]c3ccccc23)c1	none
O=C(NCCOc1ccc(Cl)cc1)c1ccc2c(c1)OCCO2	DAX1 inh-1 5.8 | DAX1 conf 7.5 | SF1 mutant ctr 5.4
COc1ccc(-c2nc3ccccc3[nH]2)cc1	DAX1 inh-1 6.8, hcDAF12 agonist 5.8, hgDAF-12 ag 12 | DAX1 conf 15 | SF1 mutant ctr 6.1
COC(=O)C1CN(Cc2ccccc2)CCS(=O)(=O)N1Cc1cn(Cc2ccc(C)cc2)nn1 (stereo unspecified)	none (no result: DAX1 inh-2)
Cc1cccnc1NC(=O)c1ccc(NS(=O)(=O)c2ccc3[nH]c(=O)[nH]c3c2)cc1	none
Clc1ccc(-c2nnc(SCc3ccon3)o2)c(Cl)c1	DAX1 inh-1 7.2, hcDAF12 agonist 6.2, hgDAF-12 ag 16 | DAX1 conf 11 | SF1 mutant ctr 5.4
O=C(NCc1ccccn1)c1cccc(S(=O)(=O)N2CCCCC2)c1	DAX1 inh-1 4.7 | DAX1 conf inactive | SF1 mutant ctr inactive
CC(=O)Nc1ccc(SCC(=O)c2cc(C)n(-c3ccccc3)c2C)cc1	none
C=CCOc1c(Br)cc(/C=N/Nc2ccc(C(=O)O)cc2)cc1OCC	DAX1 inh-1 7.3, hgDAF-12 ag 11.9 | DAX1 conf 13.1 | SF1 mutant ctr 8.7
O=C(O)c1cccc(N/N=C/c2ccc(F)c(F)c2)c1	DAX1 inh-1 5.0 | DAX1 conf 11.5 | SF1 mutant ctr 7.2
O=C(C=Cc1ccccc1)N1CCCCC1	DAX1 inh-1 5.2 | DAX1 conf 6.2 | SF1 mutant ctr 4.7
CCn1c(=O)n2n(c1=O)[C@]1(C=C(C)C2)CN(Cc2ccc(OC)cc2OC)C(NC(=O)c2ccccc2)=N1	none (no result: DAX1 inh-1, DAX1 inh-2)
Cc1cccc(C)c1NC(=O)CN(C)C(=O)c1ccc(OCc2ccccc2)cc1	none
O=C(O)c1ccc(N/N=C/c2ccc(-c3cccc(Cl)c3)o2)cc1	DAX1 inh-1 6.2, DAX1 inh-2 7.2, hgDAF-12 ag 15.7, ssDAF12 agonist 1.0 | DAX1 conf 12.8 | SF1 mutant ctr 7.6
Cc1cccc2c(N)c3c(nc12)CCCC3 (tested in a mixture with another compound)	none
CCCc1cc(=O)n2nc(N3CCC(C(=O)NCc4ccc(C)o4)CC3)sc2n1	none
c1csc(-c2csc(-c3cccs3)n2)c1	none
Cc1ccc2c(c1)-c1nc3ccccc3cc1C2=NC1CCCCC1	DAX1 inh-1 4.8, hcDAF12 agonist 12.6, hgDAF-12 ag 18.9, ssDAF12 agonist 1.6 | DAX1 conf 4.0 | SF1 mutant ctr inactive
C/C(=N\NC(=O)c1cc2c(s1)CCC(C)C2)c1ccc[nH]1 (stereo unspecified)	DAX1 inh-1 6.2 | DAX1 conf 7.3 | SF1 mutant ctr 4.4
O=C(Nc1ncc([N+](=O)[O-])s1)c1ccco1	DAX1 inh-1 6.5 | DAX1 conf 5.7 | SF1 mutant ctr 6.2
Cc1ncoc1C(=O)N1CCCC(N2CCN(c3cccc(C(F)(F)F)c3)CC2)C1 (stereo unspecified)	none
O=C(NCC1CCCO1)c1cc2ccccc2cc1O (stereo unspecified)	DAX1 inh-1 5.0 | DAX1 conf 6.1 | SF1 mutant ctr 4.3
CCOC(=O)/C(C#N)=C/c1cc(C)n(-c2ccc(C)cc2)c1C	none
CCOC(=O)c1c(C)[nH]c(C(=O)NNC(=O)c2ccccc2F)c1C	DAX1 inh-1 5.1 | DAX1 conf 8.3 | SF1 mutant ctr 6.5
CSc1cccc(NC(=O)c2sc3nc4n(c(=O)c3c2C)CCC4)c1	DAX1 inh-1 5.1 | DAX1 conf inactive | SF1 mutant ctr inactive
O=C(c1ccc(F)c(F)c1)N1CCC(Oc2cccnc2)CC1	none (no result: DAX1 inh-2)
O=C(CSc1cn(CC(=O)N2CCOCC2)c2ccccc12)N1CCOCC1	none

Assay outcomes: PubChem, The Scripps Research Institute Molecular Screening Center
